This is a sample that favours compounds with a hit; in the whole collection about 1% have one here.
SNCA expr inh: SNCA gene expression inhibition. HEK-293 SNCA-luciferase knock-in, luminescence, 24 h. Potency, µM (series often up to 57.2 µM), hits mostly inhibitors. 0.17% of 140,000 active. AID 1671194; note: nearly all actives have a fitted effect of over 45% in size
IP6K1 inh: inhibitors of human IP6K1 | activity change, % (series mostly up to about 58 µM) | IP6K1 kinase, ADP-Glo luminescence, 2 h; stronger effect = lower value | Q92551 | 0.81% of 140,000 active; in the data active = activity change below about -25%
Target sequence (Q92551 whole entry, looked up): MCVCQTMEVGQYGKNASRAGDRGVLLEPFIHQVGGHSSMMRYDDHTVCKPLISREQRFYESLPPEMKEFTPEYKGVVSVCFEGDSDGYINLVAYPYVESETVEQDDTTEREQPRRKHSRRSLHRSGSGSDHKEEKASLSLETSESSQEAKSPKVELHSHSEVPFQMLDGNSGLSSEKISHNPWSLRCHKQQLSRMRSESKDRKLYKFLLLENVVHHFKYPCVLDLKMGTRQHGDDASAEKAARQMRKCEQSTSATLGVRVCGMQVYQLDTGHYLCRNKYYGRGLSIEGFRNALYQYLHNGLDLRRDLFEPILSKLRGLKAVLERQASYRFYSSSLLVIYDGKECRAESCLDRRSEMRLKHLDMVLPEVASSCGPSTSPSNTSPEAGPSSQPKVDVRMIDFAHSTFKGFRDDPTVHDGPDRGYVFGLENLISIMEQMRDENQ
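ADP-Glo luminescence measures ADP made by human IP6K1 during a 2 h RT reaction with ATP/IP6 (mix at 1.3 mM/130 uM); top library doses 57.5 and 19.1 uM final.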
GPT2 inh: GPT2 alanine aminotransferase inhibition | AID 1671188 | Q8TD30 | 0.25% of 100,000 active | Recombinant GPT2, coupled pyruvate oxidase/HRP Amplex Red fluorescence | Potency, µM (highest dose often 57.7 µM), usual class: inhibitors; note: nearly all actives have a fitted effect of over 60% in size
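Fluorescence of coupled pyruvate oxidase/HRP/Amplex Red system (50uM Amplex, 30 min, dark) reports pyruvate formed by GPT2. Enzyme reaction: 10ng/uL GPT2, 2mM L-alanine, 250uM a-KG, 30 min room temperature, pH 7.5; 50uM AOA control.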
HEK293 viab: counter-screen for SNCA expression inhibitors: cell viability; AID 1671193; Potency, µM (series often up to 57.1 µM), hits mostly cytotoxic; HEK-293-SNCA-luc viability, GF-AFC fluorescence, 24 h; 0.12% of 150,000 active; note: nearly all actives have a fitted effect of over 30% in size
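HEK-293-SNCA-luc cells (1500/well) plated 24 h, then exposed 24 h to a dilution series; GF-AFC added 30 min at 37C, fluorescence 405/540 nm; normalised to medium-only and DMSO wells, Hill fit.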
IP6K1 inh cnf: confirmation of human IP6K1 inhibitors | recombinant IP6K1 kinase, ADP-Glo luminescence, 2 h | shares compounds with IP6K1 inh | Potency, µM (highest dose often 49 µM), actives largely listed as inhibitors | 13% of 1,200 active; note: nearly all actives have a fitted effect of over 65% in size
Each line names hits and unclear results; the compound was inactive in the other large screens (follow-up assays come after a bar, where shown); ! = repeats disagree. Unless noted, calls come from the whole dose curve; as a rule, active = well fitted curve in the direction sought with a large enough effect; inconclusive = small, poorly fitted or top-dose-only effect, or another doubt; inactive = no such curve, though single readings can be large; an effect the other way counts as inactive or inconclusive.

Cc1nc(-c2ccccc2Br)cc([C@H]2CN3CC[C@H]2C[C@@H]3CNC(=O)Nc2ccccc2)n1	none
CC[C@H]1CN2CC[C@H]1C[C@@H]2CNC(=O)Nc1ccc(Oc2ccccc2)cc1	SNCA expr inh inconclusive, GPT2 inh inconclusive
CN1CCN(C(=O)Cc2c[nH]c3ncc(-c4cccc(OC(F)(F)F)c4)cc23)CC1	IP6K1 inh -53, GPT2 inh inconclusive | IP6K1 inh cnf inconclusive
CC(=O)[O][Hg][c]1ccccc1	SNCA expr inh inconclusive, IP6K1 inh -60.7, HEK293 viab inconclusive | IP6K1 inh cnf 0.651µM
CC(C)=CCC[C@]1(C)C=Cc2c(O)c3c(c(CC=C(C)C)c2O1)O[C@]12C(=C[C@@H]4CC1C(C)(C)O[C@@]2(C/C=C(/C)C(=O)O)C4=O)C3=O	IP6K1 inh -25, HEK293 viab 1.9µM (no result: SNCA expr inh)
CCOc1ccc2c(n1)CCNC2	IP6K1 inh -26.4 | IP6K1 inh cnf inactive
CCOC(=O)[C@H]1CN(C(=O)c2cccs2)[C@]2(C)C(=O)N(CC3CC3)c3ccccc3[C@H]12	none
Cn1cccc1CN1CCC2(CC1)C(=O)Nc1ccccc12	GPT2 inh inconclusive
COc1ccc(CC(=O)N2CCN(Cc3ccccc3-c3ccccc3F)CC2)cc1	none
N#Cc1nn(-c2c(Cl)cc(C(F)(F)F)cc2Cl)c(N)c1S(=O)C(F)(F)F (centres undefined)	IP6K1 inh -41.4 | IP6K1 inh cnf inconclusive
COc1cc2c(cc1OCc1ccccc1)NC(=O)C21CCN(c2ncc(F)cn2)CC1	GPT2 inh inconclusive
COc1cc2c(cc1Oc1cccc(N(C)C)c1)NC(=O)C21CCN(Cc2cccc(O)c2)CC1	none
C=CC[C@]1(O)CC[C@H]2[C@@H]3CCC4=CC(=O)CCC4=C3C=C[C@@]21C	IP6K1 inh -44.6 | IP6K1 inh cnf inactive
CCOC(=O)[C@@H]1[C@H]2c3ccccc3N(C)C(=O)[C@H]2N(C(=O)NCc2ccccc2)[C@@H]1c1ccccc1	none (no result: SNCA expr inh, GPT2 inh, HEK293 viab)
Cc1ncsc1CCC(=O)N1C[C@@H](c2ccccc2)[C@@H]2[C@H]1C1CCN2CC1	SNCA expr inh inconclusive
COc1cc2c(cc1OCc1ccccc1)N(C(=O)c1c[nH]c3ccccc13)CC21CCN(C)CC1	SNCA expr inh inconclusive, GPT2 inh inconclusive, HEK293 viab 25µM
CCN(CC)C(=O)[C@@H]1C=C2c3cccc4[nH]cc(c34)C[C@H]2N(C)C1	IP6K1 inh -71.7, GPT2 inh inconclusive | IP6K1 inh cnf inactive
CCOC(=O)[C@H]1CN(C(=O)c2ccc(Cl)cc2)[C@]2(C)C(=O)N(CC3CC3)c3ccccc3[C@H]12	none
CCOC(=O)[C@H]1CN(C(=O)/C=C/c2ccccc2)[C@]2(C)C(=O)N(CC3CC3)c3ccccc3[C@H]12	none
CCOc1ccc(CN(CCc2ccc3c(c2)OCO3)Cc2ccc(C)cc2)cc1	none (no result: GPT2 inh)
COc1ccccc1CC(=O)N1CC2(CCN(C)CC2)c2cc(OC)c(OCc3ccccc3)cc21	none
O=C(Nc1ccccc1)Nc1ccc2n(c1=O)C[C@H]1C[C@@H]2CN(C(=O)c2cccs2)C1	none
CCOC(=O)[C@H]1CN(C(=O)C2CCCC2)[C@]2(C)C(=O)N(CC3CC3)c3ccccc3[C@H]12	GPT2 inh inconclusive
COc1cc2c(cc1OCc1ccccc1)N(C(=O)c1cc3ccccc3[nH]1)CC21CCN(C)CC1	SNCA expr inh inconclusive, HEK293 viab inconclusive
CCOP(=S)(OCC)Oc1ccc2c(C)c(Cl)c(=O)oc2c1	IP6K1 inh -52.1 | IP6K1 inh cnf 6.51µM
CCOC(=O)[C@@H]1[C@H]2c3ccccc3N(C)C(=O)[C@H]2N(C(=O)c2cccs2)[C@@H]1c1ccccc1	none (no result: SNCA expr inh, GPT2 inh, HEK293 viab)
CN(C)[C@@H]1C(=O)C(C(N)=O)=C(O)[C@@]2(O)C(=O)C3=C(O)c4c(O)cccc4[C@@](C)(O)[C@H]3C[C@@H]12	IP6K1 inh -75 | IP6K1 inh cnf inactive
c1ccc(O[C@H]2CNC3Cc4c([nH]c5ccccc45)C2C3)nc1 (some centres undefined)	none (no result: SNCA expr inh, GPT2 inh, HEK293 viab)
Cc1nc(-c2cccs2)cc([C@H]2CN3CC[C@H]2C[C@@H]3CNC(=O)C(C)(C)C)n1	none
Cc1cc(SCc2sc(-c3ccc(C(F)(F)F)c(F)c3)nc2C)ccc1OCC(=O)O	IP6K1 inh -30, GPT2 inh inconclusive | IP6K1 inh cnf inconclusive
CCCCOC(=O)N1C[C@H](C(=O)OCC)[C@H]2c3ccccc3N(CC3CC3)C(=O)[C@]21C	none
CC(C)[C@H]1C(=O)N[C@H](CO)Cc2c[nH]c3cccc(c23)N1C	GPT2 inh 15µM (no result: IP6K1 inh)
COc1ccc([C@@H]2CN(C(=O)C(=O)c3ccco3)[C@@H]3C4CCN(CC4)[C@@H]32)cc1	none
O=C(Nc1ccc(Br)cc1)c1cc(Br)cc(Br)c1O	IP6K1 inh -40 | IP6K1 inh cnf 23µM
Cc1c(Cl)c(=O)oc2cc(OP(=O)(OCCCl)OCCCl)ccc12	none
CCOc1ccc(CN(CCc2ccc3c(c2)OCO3)Cc2cccc(Br)c2)cc1	IP6K1 inh -57 (no result: GPT2 inh)
CC(C)(O)/C=C/C(=O)[C@](C)(O)[C@H]1[C@H](O)C[C@@]2(C)[C@@H]3CC=C4[C@@H](C[C@H](O)C(=O)C4(C)C)[C@]3(C)C(=O)C[C@]12C	HEK293 viab inconclusive (no result: SNCA expr inh)
COc1ccc(NC(=O)OC[C@H]2C[C@@H]3CCN2C[C@@H]3c2cc(C3CCCC3)nc(-c3ccncc3)n2)cc1	HEK293 viab inconclusive
CCOC(=O)[C@H]1CN(C(=O)Nc2ccc3c(c2)OCO3)[C@]2(C)C(=O)N(CC3CC3)c3ccccc3[C@H]12	none
Cc1ccc([C@H]2CN(C(=O)C(=O)c3cccn3C)[C@@H]3C4CCN(CC4)[C@H]23)cc1	IP6K1 inh -29.9 | IP6K1 inh cnf inactive
C#CCN1C(=O)[C@@H]2[C@H](c3ccccc31)[C@@H](C(=O)OCC)[C@@H](c1ccccc1)N2C(=O)c1ccco1	none (no result: SNCA expr inh, GPT2 inh, HEK293 viab)
CC[n+]1c(-c2ccccc2)c2cc(N)ccc2c2ccc(N)cc21	IP6K1 inh -52.4, GPT2 inh inconclusive | IP6K1 inh cnf inconclusive
C#CC1(O)CCC2C3CCC4=CC(=O)CCC4=C3C=CC21C (centres undefined)	none (no result: SNCA expr inh)
COP(=S)(OC)SCN1C(=O)c2ccccc2C1=O	IP6K1 inh -37 | IP6K1 inh cnf 18µM
CN(N=O)c1ccc(O)c(O)c1	GPT2 inh 3.16µM (no result: IP6K1 inh)
CC(C)(O)C=CC(=O)[C@](C)(O)[C@H]1[C@H](O)C[C@]2(C)[C@@H]3CC=C4[C@@H](C=C(O)C(=O)C4(C)C)[C@]3(C)C(=O)C[C@@]12C	SNCA expr inh 13.6µM, GPT2 inh inconclusive, HEK293 viab inconclusive (no result: IP6K1 inh)
O=C1Nc2ccccc2C12CCN(Cc1ccc(C(F)(F)F)cc1)CC2	SNCA expr inh inconclusive, IP6K1 inh -32.4 | IP6K1 inh cnf inconclusive
CN(C)CCc1c[nH]c2cccc(O)c12	GPT2 inh 10µM
Ic1ccccc1CNC1C2CCN(CC2)C1C(c1ccccc1)c1ccccc1 (centres undefined)	SNCA expr inh inconclusive, HEK293 viab 22µM (no result: IP6K1 inh)
COCCn1c(C)cc(C(=O)N2[C@H]3CC[C@@H]2c2cnc(-c4ccc(F)cc4)nc2C3)c1C	SNCA expr inh 25.1µM, HEK293 viab inconclusive
